{"source": "PubChem BioAssay AID2129", "about": "(The Scripps Research Institute Molecular Screening Center, 2009)", "note": "Out of some 320,000 compounds screened, about 2,200 (0.69%) were called active.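 How the source made its calls: active means inhibition above the mean of all tested compounds plus 3 SD, cutoff set per campaign (cut at about 30% in these data); inactive means the rest.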 The full list was thinned out, with actives kept by preference."}
{"molecular_target": "Bcl-2-like protein 1 (Homo sapiens) (UniProt Q07817)", "sequence (Q07817 whole entry, looked up)": "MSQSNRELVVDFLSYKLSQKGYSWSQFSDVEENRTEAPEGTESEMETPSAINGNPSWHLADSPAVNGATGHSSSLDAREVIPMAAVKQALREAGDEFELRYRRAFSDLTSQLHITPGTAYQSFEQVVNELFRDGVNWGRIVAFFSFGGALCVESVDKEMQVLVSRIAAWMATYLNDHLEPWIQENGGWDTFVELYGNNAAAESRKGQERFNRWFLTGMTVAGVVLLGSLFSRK", "assay": "Bcl-xL/Bim BH3 interaction blockers – biochemical, fluorescence polarization, HTS, primary screen (AID 2129);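 further: 0% = DMSO wells and 100% = unlabeled Bim-BH3 peptide competitor; inhibitors lower millipolarization by displacing the labeled peptide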", "conditions": "GST-Bcl-xL / FITC-Bim BH3 peptide fluorescence polarization; at 10.9 µM; hits give high values"}
{"compound": "COc1ccc(N2C(=O)/C(=C/c3ccco3)C(=O)NC2=S)cc1", "inhibition": "32.5% (active)"}
{"compound": "Cc1ccc2c(c1)C1CN(C)CCC1N2C(=O)Cn1nnc(-c2ccccc2F)n1", "note": "(stereo not given)", "inhibition": "4.75% (inactive)"}
{"compound": "COc1ccc(CN2C(=O)NC(=O)/C(=C\\c3ccc(OC)c(OC)c3OC)C2=O)cc1", "inhibition": "-7.16% (inactive)"}
{"compound": "O=C1NC(=O)N(c2ccccc2)C(=O)/C1=C/c1ccc([N+](=O)[O-])s1", "inhibition": "26.3% (inactive)"}
{"compound": "Cc1cc(/C=C2/C(=O)NC(=O)N(Cc3ccco3)C2=O)c(C)n1-c1ccc(C(=O)O)cc1", "inhibition": "-1.1% (inactive)"}
{"compound": "Cc1cccc(NC(=O)OC2CN3CCC2CC3)c1", "note": "(stereo not given)", "inhibition": "-2.32% (inactive)"}
{"compound": "CC(=NC1CCN(Cc2ccccc2)CC1)c1c(O)n(C)c(=O)n(C)c1=O", "inhibition": "14.7% (inactive)"}
{"compound": "CCNc1nc2[nH]c(=O)c3c(c2s1)OC(N)=C(C#N)C3c1cccs1", "note": "(stereo not given)", "inhibition": "30.4% (active)"}
{"compound": "COc1cccc(N2C(=O)NC(=O)/C(=C\\c3cn(C)c4ccccc34)C2=O)c1", "inhibition": "36.2% (active)"}
{"compound": "Cc1ccc(N(C)C(=O)Oc2cccc3ccc(C)nc23)cc1", "inhibition": "0.48% (inactive)"}
{"compound": "N#CC1=C(N)Oc2c(c(=O)oc3ccccc23)C1c1ccccc1OC(=O)c1cccs1", "note": "(stereo not given)", "inhibition": "3.02% (inactive)"}
{"compound": "Cc1ccccc1N1C(=O)NC(=O)/C(=C\\c2cc(C)n(C)c2C)C1=O", "inhibition": "2.98% (inactive)"}
{"compound": "O=c1c2ccccc2nc(/C=C/c2ccc(F)cc2)n1-c1ccccc1O", "inhibition": "0.24% (inactive)"}
{"compound": "NCCc1c[nH]c2ccc(O)cc12", "inhibition": "4.75% (inactive)"}
{"compound": "Cc1ccc(-n2c(O)c(C=NCC3CCCO3)c(=O)[nH]c2=O)c(C)c1", "note": "(stereo not given)", "inhibition": "-2.2% (inactive)"}
